DT40 TDP1 CPT – qHTS for Inhibitors of human tyrosyl-DNA phosphodiesterase 1 (TDP1): qHTS in cells in presence of CPT | 420,000 compounds, 12% hits | chicken DT40 Tdp1-/-;hTDP1 cells + 20 nM CPT, ATP luminescence, 48 h | Potency, µM (titrated, usually from 46.2 µM), without a hit: at the highest dose activity change, negative = growth inhibition, most hits filed as inhibitors; note: nearly all actives have a fitted effect of over 55% in size
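Chicken DT40 Tdp1-/- cells stably complemented with human TDP1 were seeded at 400 cells/well in medium containing 20 nM camptothecin, exposed to pin-transferred compounds, and grown at 37 °C for at least 48 hr. Viability was read as ATP luminescence.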
RORgamma inh – qHTS for inhibitors of ROR gamma transcriptional activity. Drosophila S2 Gal4-RORgamma UAS-luciferase reporter, 20 h. AID 2551, 2010. Potency, µM (titrated, usually from 53.6 µM), for the others: at the top dose activity change, negative = inhibition, hits mostly inhibitors. Nuclear receptor ROR-gamma (Mus musculus), P51450. 310,000 compounds, 5.4% hits; note: nearly all actives have a fitted effect of over 60% in size
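Read-out: Photinus luciferase luminescence; inhibitors lower reporter signal. Insect Schneider cells with Gal4-ROR gamma fusion under metallothionein promoter, UAS reporter; 700 uM final copper sulfate induction, 20 hr, ambient temperature.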
TDP1 cell noCPT – qHTS for Inhibitors of human tyrosyl-DNA phosphodiesterase 1 (TDP1): qHTS in cells in absence of CPT. DT40 Tdp1-/- hTDP1 cells, no CPT, ATP luminescence, 48 h. Potency, µM (highest dose often 46.2 µM), without a hit: at the top dose activity change, negative = growth inhibition, actives largely listed as inhibitors. 420,000 compounds, 15% hits; note: nearly all actives have a fitted effect of over 55% in size
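Stably hTDP1-transfected Tdp1-null chicken DT40 cells were treated with library compounds minus camptothecin and grown for at least 48 hr at 37 °C, after which cellular ATP was quantified by luminescence.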
Gal4-VP16 FLuc – VP16 counterscreen qHTS for inhibitors of ROR gamma transcriptional activity | 310,000 compounds, 3.5% hits | Drosophila S2 Gal4-VP16 UAS-luciferase, luminescence, 20 h | Potency, µM (titrated, usually from 53.6 µM), without a hit: at the highest dose activity, negative = inhibition, usual class: inhibitors;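 note: Gal4-VP16 expression switched on by copper sulfate through the metallothionein promoter; nearly all actives have a fitted effect of over 50% in size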
TDP1 inh – qHTS Assay for Inhibitors of Tyrosyl-DNA Phosphodiesterase (TDP1). Tyrosyl-DNA phosphodiesterase 1 (Homo sapiens), Q9NUW8. recombinant TDP1, AlphaScreen DNA substrate cleavage. Potency, µM (doses to about 130 µM), without a hit: at the top dose activity change, negative = inhibition, most hits filed as inhibitors. 350,000 compounds, 0.28% hits. AID 485290, 2010; note: nearly all actives have a fitted effect of over 40% in size
Target sequence (Q9NUW8 whole entry, looked up): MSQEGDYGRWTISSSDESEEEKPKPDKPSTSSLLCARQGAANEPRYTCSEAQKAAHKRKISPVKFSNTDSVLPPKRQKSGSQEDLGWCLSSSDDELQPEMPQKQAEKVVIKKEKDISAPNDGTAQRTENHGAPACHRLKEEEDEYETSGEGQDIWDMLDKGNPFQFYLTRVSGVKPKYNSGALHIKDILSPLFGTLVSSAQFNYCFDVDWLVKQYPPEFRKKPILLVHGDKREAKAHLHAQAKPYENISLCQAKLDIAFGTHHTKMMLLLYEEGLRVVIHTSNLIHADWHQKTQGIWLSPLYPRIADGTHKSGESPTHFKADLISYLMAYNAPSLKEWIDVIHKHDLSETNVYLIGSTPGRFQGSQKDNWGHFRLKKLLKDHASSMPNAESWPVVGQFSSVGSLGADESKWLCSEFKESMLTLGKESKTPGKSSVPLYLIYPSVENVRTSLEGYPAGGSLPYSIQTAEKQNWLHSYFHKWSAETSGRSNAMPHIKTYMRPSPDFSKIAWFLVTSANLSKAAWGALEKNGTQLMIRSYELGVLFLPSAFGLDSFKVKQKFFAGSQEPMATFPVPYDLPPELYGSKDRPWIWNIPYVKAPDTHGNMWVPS
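Tdp1 1 nM final; 15 min RT w/ cpd; substrate 15 nM, 5 min; beads 10 ug/ml, 10 min; AlphaScreen read. Neg ctrl: no enzyme.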
Active calls of the source: *; ? = inconclusive; . = no result shown. In the library only some 19% were active in any assay of this set; here they are far more common. Calls come from the whole dose curve; as a rule, active = well fitted curve in the direction sought with a large enough effect; inconclusive = small, poorly fitted or top-dose-only effect, or another doubt; inactive = no such curve, though single readings can be large; an effect the other way counts as inactive or inconclusive. % is set by controls: 0 for no effect and ±100 for the full control effect; potency is the fitted concentration of half-maximal effect.

SMILES	DT40 TDP1 CPT	RORgamma inh	TDP1 cell noCPT	Gal4-VP16 FLuc	TDP1 inh
Cc1cc(C)cc(N2C(N)=NC(N)=NC2c2cccc(Cl)c2)c1 (centres undefined)	?	0.7%	5.17µM*	?	.
Cc1cccc(C(=O)Nc2ccccc2-c2nc(-c3ccccc3)no2)c1	-17.3%	.	-1.9%	.	0.0%
CCOC(=O)CNC(=O)CCc1nnc2ccc(N3CCC(C)CC3)nn12	23.1µM*	14.4%	?	6.5%	.
Cc1ccsc1C(=O)Nc1ccccc1N1CCCC1	?	.	13µM*	.	.
CC(C)c1c(C(=O)N/N=C/C=C/c2ccccc2)nnn1-c1nonc1N	?	4.47µM*	?	5.62µM*	2.0%
O=C(COc1ccccc1Cl)c1ccc2c(c1)CCCC2	-23.7%	14.1µM*	-22.2%	?	-13.4%
Cc1ccc2nc(N/N=C/c3ccccc3F)nc(-c3ccccc3)c2c1	?	?	?	11.2µM*	-0.6%
CC(C)(CC(=O)c1ccccc1)CC(=O)c1ccccc1	-22.2%	.	?	.	.
COc1ccc(S(=O)(=O)N2CCN(CC(=O)c3ccc(O)c(O)c3)CC2)cc1	?	-19.9%	?	13.4%	-0.1%
Cc1cc(N2CCC(C(=O)N(CC(C)C)CC(C)C)CC2)n2nc(C)c(-c3ccc(Cl)cc3)c2n1	-24.6%	.	-16.7%	.	8.1%
CCCCN1C(=O)Cc2c1nc(N)c1c(N)nc(N(CCC)CCC)c(C#N)c21	-15.5%	?	-8.7%	22.4µM*	8.7%
Cc1nnc(N2CCN(c3ccc(Cl)cc3)CC2)c2c1nnn2Cc1ccc(F)cc1	?	.	2.59µM*	.	4.7%
COc1cc(C(=O)NCCCc2nc3ccccc3n2Cc2cc(C)ccc2C)cc(OC)c1OC	?	-23.2%	?	?	5.3%
N#Cc1ccc(CN2CCC3(CC2)CCN(C(=O)c2cc(C(F)(F)F)cc(C(F)(F)F)c2)CC3)cc1	23.1µM*	36.0%	13µM*	-9.2%	.
CS(=O)(=O)N(Cc1ccccc1)c1ccc(C(=O)N2CCN(c3cccc(Cl)c3)CC2)cc1	11.2µM*	32.9%	14.1µM*	14.8%	-2.6%
CCOC(=O)CC1C(C(=O)OCC)ON2OC(C(=O)OC)C(C(=O)OCC)C12 (centres undefined)	-0.7%	-23.6%	3.8%	1.2%	-2.0%
CCN(CC)C(=O)CN1C(=O)C2(OCC(C)(c3ccccc3)CO2)c2ccccc21 (centres undefined)	?	3.8%	-28.4%	-7.0%	2.2%
CCc1ccc(CN(C)C(=O)C2CCC(=O)N(CCc3ccc(OC)cc3)C2)nc1 (centres undefined)	-16.6%	-11.7%	-15.9%	-4.4%	2.6%
Cc1ccc(S(=O)(=O)Oc2ccc3c(c2)O/C(=C\c2cccnc2)C3=O)cc1	?	-4.9%	20.6µM*	7.4%	3.6%
COC(=O)C1=C/C=C\CN(C(c2ccccc2)c2ccccc2)/C=C\1C(=O)OC	?	.	20.6µM*	.	.
COCCNC(=O)c1cnn(-c2cccc(C)c2)c1-n1cccc1	?	.	?	.	0.0%
C=CCNCCOCCOc1ccc(Cl)cc1C(C)(C)C	18.4µM*	-1.4%	25.9µM*	-0.6%	0.6%
CCOc1cccc(CNCCO)c1OCc1ccc(Cl)cc1Cl	16.4µM*	1.2%	16.4µM*	-4.6%	1.8%
COc1ccc(NC(=O)C(c2ccc(C#N)cc2)n2c(=O)c(-c3ccco3)nc3ccccc32)cc1 (centres undefined)	-17.7%	.	-28.0%	.	.
CCN1C(=O)C2C(c3cccc(F)c3)NC(C)(C(=O)OC)C2C1=O (centres undefined)	-10.8%	4.6%	-7.9%	7.7%	0.0%
O=C(CSCc1ccc([N+](=O)[O-])cc1)N/N=C/c1ccncc1	29.6%	21.3%	10.4%	-2.5%	3.6%

High-throughput results from PubChem BioAssay.
